NTR1 agonist = agonists of human neurotensin receptor NTR1. AID 493036. NTR1-U2OS beta-arrestin-GFP spot imaging, agonist mode. 0.17% of 330,000 active. activation, % at 20 µM;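 active = activation at or above 40% of the spot to cytoplasm intensity ratio, with at least 20 cells analyzed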;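 note: 0% = DMSO without peptide and 100% = 100 nM NTR1 peptide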
GRK2 inh = inhibitors of human GRK2 displacing RNA aptamer. P25098. 0.59% of 330,000 active. bead flow cytometry, FAM-aptamer displacement from GRK2. inhibition of aptamer binding, % at 10 µM. AID 488847;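 active = inhibition of aptamer binding above 40%, roughly 3 SD of noise, on plates passing a quality check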;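 note: median bead fluorescence of bound FAM aptamer so fluorescent compounds give negative values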
Target sequence (P25098 whole entry, looked up): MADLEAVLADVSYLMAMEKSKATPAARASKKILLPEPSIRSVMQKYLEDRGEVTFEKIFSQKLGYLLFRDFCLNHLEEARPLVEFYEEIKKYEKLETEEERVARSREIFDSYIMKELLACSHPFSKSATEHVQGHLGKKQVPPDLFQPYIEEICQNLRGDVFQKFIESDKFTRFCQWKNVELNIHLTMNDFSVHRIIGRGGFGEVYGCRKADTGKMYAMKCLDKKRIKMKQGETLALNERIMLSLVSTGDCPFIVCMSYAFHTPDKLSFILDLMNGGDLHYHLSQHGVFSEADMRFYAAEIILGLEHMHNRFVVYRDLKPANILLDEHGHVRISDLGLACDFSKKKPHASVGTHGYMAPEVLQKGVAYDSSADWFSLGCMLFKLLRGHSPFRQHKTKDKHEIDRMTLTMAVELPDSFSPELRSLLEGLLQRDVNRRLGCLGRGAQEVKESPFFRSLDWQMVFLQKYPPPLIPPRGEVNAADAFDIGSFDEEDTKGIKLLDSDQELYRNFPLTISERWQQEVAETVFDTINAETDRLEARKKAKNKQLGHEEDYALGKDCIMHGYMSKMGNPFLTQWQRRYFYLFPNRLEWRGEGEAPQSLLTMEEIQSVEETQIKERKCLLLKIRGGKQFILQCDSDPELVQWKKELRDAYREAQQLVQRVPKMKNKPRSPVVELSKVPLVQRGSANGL
Platelet DG rel = platelet dense granule release activity. inhibition, %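 (compounds screened at 7.5 µM in platelet-rich plasma)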. 0.22% of 300,000 active. human platelet-rich plasma, SFLLRN dense granule ATP release, luminescence. AID 1663;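 active = mean replicate score, as percent of positive control, at or above 50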
MIN6 prolif = inducers of beta-cell replication in MIN6 cells; MIN6 cells proliferation, ATPlite luminescence, 48 h; cells starved in 0.2% serum; 100% = growth in 10% serum; proliferation, % at 10 µM; 0.29% of 330,000 active; AID 2380;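 active = compounds whose signal lies at least 3.5 SD above the mean of all wells on their plate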;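 note: 0% = DMSO-treated cells in low-serum medium and 100% = 10% serum control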
The depositor's hits bear a star; x = not tested or not shown. In the library only some 1.2% were active in any assay of this set; here they are far more common.

SMILES | NTR1 agonist | GRK2 inh | Platelet DG rel | MIN6 prolif
COC(=O)c1ccccc1NC(=O)CSc1ccccc1 | -1 | 7 | 8 | 0
COc1ccc(NC(=O)CCS(=O)(=O)c2ccc3nc(C)sc3c2)cc1OC | -1 | 0 | 74* | 2
Cc1ccccc1NC(=O)c1cc[n+]([O-])cc1 | 0 | 0 | 11 | 0
CC1CC(=O)NN=C1c1ccc(NCCO)c([N+](=O)[O-])c1 (configuration not stated) | 0 | 0 | 89* | 2
Cc1ccc(NC(=O)C2CCCN(C(=O)Nc3ccc(F)cc3)C2)cc1 (configuration not stated) | 2 | 0 | -2 | 0
Cc1cc(/C=N/Nc2ncnc(N)c2[N+](=O)[O-])c(C)n1-c1ccccc1 | 5 | 1 | 67* | -5
C/C(=N\NC(=O)c1cc(O)cc(O)c1)c1ccc(NC(=O)Cc2ccccc2)cc1 | 0 | 52* | -4 | 0
O=C(O)c1ccc(Cl)c2c1C1C=CCC1C(c1ccccn1)N2 (configuration not stated) | -1 | 47* | 13 | -4
O=C(Nc1cccc(O)c1)c1noc2c1CCc1ccccc1-2 | 4 | 1 | 51* | -5
CC[C@@H]1C/C=C\Cc2ccccc2[C@@H](C(=O)C[C@H](O)CC(C)=O)OC1=O | -1 | 0 | x | 0
COC(=O)Cc1c(C)c2ccc(OCC(=O)N(C)C3CCS(=O)(=O)C3)cc2oc1=O (configuration not stated) | 2 | 0 | 1 | 0
C/C(Cn1nnc2ccccc21)=N/OC(=O)c1c(F)cccc1F | -1 | 0 | -3 | 0
COc1ccc(C2(C)NC(=O)N(CC(=O)Nc3ccc(Br)c(C)c3)C2=O)cc1OC (configuration not stated) | 2 | 0 | 2 | -2
c1cc2c(cc1C1=NNC(=NC3CC3)SC1)OCCO2 | 2 | 4 | 75* | -6
O=C(COC(=O)c1cc([N+](=O)[O-])ccc1N1CCOCC1)c1ccccc1Cl | 1 | 57* | -1 | 5
Cc1ccc(-c2c(C#N)c(N)n(-c3ccccc3)c(=O)c2C#N)cc1 | 1 | 0 | 54* | -3
Cc1cc(N2CCOCC2)ccc1/C=C1\NC(=O)N(CC(=O)Nc2ccc(F)cc2)C1=O | 0 | 1 | -3 | 0
Cn1c(=O)[nH]c(=O)c2c1nc(CN1CCN(c3cccc(Cl)c3)CC1)n2Cc1ccccc1Cl | 35 | 0 | 2 | -6
O=C(COC(=O)C1CC1)Nc1ncc(Cl)cc1Cl | 4 | 9 | -9 | 3
CCc1ccccc1N(CC(=O)NC(C)c1ccccc1)S(C)(=O)=O (configuration not stated) | 1 | 0 | 2 | 0
C=C(C)C(=O)Nc1cccc(C2=NOC3(C2)C[C@@H](C(N)=O)N(C(=O)C2(C)CC2)C3)c1 (some centres not stated) | -3 | 91* | 0 | -4
COc1cc(/C=N/n2cnnc2)ccc1OCc1ccc(C)cc1 | 1 | 1 | 62* | -1
CC1CCN(c2ccc(NC(=O)c3ccc([N+](=O)[O-])o3)cc2)CC1 | 42* | 0 | 0 | -3
COc1cc(/C=N/NC(N)=O)ccc1OCC(=O)N1C(C)CCCC1C (configuration not stated) | 1 | 1 | 62* | 0
O=C(c1ccccc1)c1ccc2cc(O)ccc2c1 | 5 | 67* | 71* | -2
SMILES | NTR1 agonist | GRK2 inh | Platelet DG rel | MIN6 prolif
O=C(Nc1ccc2c(c1)OCO2)C1CCN(Cc2cnn(-c3ccccc3)c2-n2cccc2)CC1 | 0 | 0 | -1 | -3
CCCC(=O)Nc1nc2ccc(C(=O)OCC)cc2s1 | 2 | 0 | 0 | 1
Cc1ccc(NC(=O)CSc2nnc(-c3ccc(S(=O)(=O)N4CCCC4)cc3)o2)cc1C | 46* | 0 | x | -4
Oc1ccc(-c2n[nH]c(=S)n2Cc2ccccc2)cc1 | -2 | 3 | -3 | -4
O=C(/C=C/c1ccco1)N1CCN(S(=O)(=O)c2cccc([N+](=O)[O-])c2)CC1 | 0 | 79* | x | 0
CCOC(=O)c1nc2sc3c(c2c(=O)[nH]1)CCC(C)C3 (configuration not stated) | 1 | 1 | 13 | 3
O=C(Nc1ccc(S(=O)(=O)NC2=NCCCCC2)cc1)c1cccc(S(=O)(=O)N2CCOCC2)c1 | 0 | 2 | x | -2
CCC(CO)N=CC1=C(O)CC(c2ccccc2)CC1=O (configuration not stated) | 1 | 0 | -6 | 1
O=C(NCCC1=CCCCC1)NC1CCCCC1 | 2 | 4 | 54* | -4
COc1ccc(C2CC(=O)C(C(c3ccc(O)cc3)C3C(=O)CC(c4ccc(OC)cc4)CC3=O)C(=O)C2)cc1 (configuration not stated) | 5 | 52* | 5 | -1
CC1CC(C)CN(C(=O)C(C)N2CCN(S(=O)(=O)c3ccc(Br)s3)CC2)C1 (configuration not stated) | 3 | 1 | x | -1
CCN(CC(=O)NCc1cccs1)C(=O)CCC(=O)c1ccc(F)cc1 | -2 | 1 | -21 | -6
COc1cc2c(cc1OC)-c1cc(Nc3ccccc3C)nc(=O)n1CC2 | 1 | 0 | 93* | 7
O=C1/C(=C/c2ccc([N+](=O)[O-])cc2)CCc2ccccc21 | 7 | 0 | 50* | -5
CCc1nc2ccccc2c(C(=O)OCC(=O)Nc2ccc(S(=O)(=O)N3CCOCC3)cc2)c1C | 11 | 0 | 3 | -1
O=C(NCC1CCCO1)c1cn(Cc2ccccc2)nc1-c1ccccc1 (configuration not stated) | 6 | 5 | x | 2
O=C(c1ccccc1Br)N(Cc1ccccc1)c1ccccc1 | 1 | 2 | -1 | -1
CCC(Cc1ccccc1)NC(=O)CCNS(=O)(=O)c1cc(Br)cnc1N (configuration not stated) | 1 | 2 | 0 | -1
O=C(NCCc1ccccc1)C1c2ccccc2C(=O)N1Cc1cccs1 (configuration not stated) | 1 | 3 | 0 | 1
COC(=O)c1ccc(=O)c2nc3/c(=C/O)c(O)cc(=O)c3[nH]c12 | x | 67* | x | x
Cc1ncsc1C(=O)Nc1nc2c(s1)CCCC2 | 0 | 0 | 61* | -3
COc1ccccc1NC(=O)C(C)OC(=O)C1CC(=O)N(c2ccc3c(c2)OCCO3)C1 (configuration not stated) | 0 | 0 | 1 | 7
COc1ccc(C(=O)NC(=S)N2CC(C)OC(C)C2)cc1OC (configuration not stated) | 0 | 56* | 1 | -1
COc1cc(/C=C/C(=O)OCC(=O)Nc2c(C)n(C)n(-c3ccccc3)c2=O)cc(OC)c1OC | 0 | 0 | x | -1
N#C/C(=C\c1ccc(OC(=O)c2ccc(Cl)s2)cc1)c1nc2ccccc2[nH]1 | 2 | 81* | -15 | 0
SMILES | NTR1 agonist | GRK2 inh | Platelet DG rel | MIN6 prolif
O=C1NC(Cc2ccccc2)c2nc3ccccc3c(=O)n2-c2cc(Cl)ccc21 (configuration not stated) | 2 | 0 | x | 1
CCOc1ccc(OCCC(=O)OCC(=O)N2CCN(S(=O)(=O)c3ccc(Cl)cc3)CC2)cc1 | 6 | 13 | -5 | -4
CCOC(=O)c1c(C)[nH]c(C)c1C(=O)CSc1nc2ccccc2n1CCC#N | 0 | 2 | 20 | 2
COc1ccc2[nH]c(C(=O)O)c(CCNC(=O)/C=C/c3ccc(O)c(OC)c3)c2c1 | -1 | 1 | 4 | -3
CCOC(=O)C1CCN(C(=O)Cn2nc(C)n3c(cc4cc(F)ccc43)c2=O)CC1 | 2 | 37 | 50* | -4
CCc1ccc(NS(=O)(=O)c2ccc3[nH]cc(C(=O)N4CCc5ccccc54)c(=O)c3c2)cc1 | 13 | 41* | 15 | -5
Cc1sc2ncn(CC(=O)NCCCC(=O)N3CCC(C(N)=O)CC3)c(=O)c2c1C | 0 | 1 | -1 | -2
CCN(CC)CCNC(=O)C(=O)NCC1OCCN1C(=O)c1ccc2c(c1)OCO2 (configuration not stated) | -2 | 0 | -6 | 0
